The values below come from the supplement of paper PMC11383364.

The subject of this test is SUM149. In words: percent difference in area under dose-response curve of relative cell number, RPMI vs HPLM; higher = drug relatively more effective in HPLM than RPMI (negative = less effective in HPLM). Particulars: treatment time: 72 h; dose range: 10-point, 1 nM to 20 µM; media compared: RPMI vs HPLM.
Take `CC(=O)N1CCN(c2ccc(OCC3COC(Cn4ccnc4)(c4ccc(Cl)cc4Cl)O3)cc2)CC1` (centres undefined) [Ketoconazole]: the “percent difference in area under dose-response curve” value (“percent difference in area” for short) is -8.22%.
Under `CCOc1cc(N2CCC(O)CC2)ccc1Nc1ncc2c(n1)N(C)c1ccccc1C(=O)N2C` stands -8.79%; under `Cc1nc(Nc2n[nH]c3c2CN(C(=O)N[C@H](CN(C)C)c2ccccc2)C3(C)C)c2sccc2n1`, -62.7%.
On to `Cc1cc([N+](=O)[O-])ccc1NS(=O)(=O)c1cc(Cl)ccc1Cl`, for which the “percent difference in area” value is 11.9%.
The figure for `CN(N=O)C(=O)N[C@@H](C=O)[C@@H](O)[C@H](O)[C@H](O)CO` [Streptozotocin] is -5.59%.
Under `COc1ccc2cc(-c3nc(-c4ccc([S+](C)[O-])cc4)[nH]c3-c3ccncc3)ccc2c1` (centres undefined) [Tie2_kinase_inhibitor] stands -0.194%; under `CC(=O)Nc1nc(C)c(-c2ccc(Cl)c(S(=O)(=O)NCCO)c2)s1`, -8.79%.
The figure for `Cc1ccc(NC(=O)c2ccc(CN3CCN(C)CC3)cc2)cc1Nc1nccc(-c2cccnc2)n1` [Imatinib_Mesylate] is -3.71%; for `CS(=O)(=O)N1CCc2c(-c3cnc(N)nc3)nc(N3CCOCC3)nc21` it is -3.59%.
On to `O=C(/C=C/c1cccc(S(=O)(=O)Nc2ccccc2)c1)NO` [Belinostat], for which the “percent difference in area” value was -13%.
Under `O=C(O)c1ccc(-c2c[nH]c3ncc(-c4ccccc4)cc23)cc1C1CCCC1` stands -9.42%; under `COc1ccc(-c2ccc3c(N4CCOCC4)nc(N4C[C@@H](C)O[C@@H](C)C4)nc3n2)cc1CO`, -2.21%.
The figure for `Cc1cnc(-c2cnc(NCCNc3ccc(C#N)cn3)nc2-c2ccc(Cl)cc2Cl)[nH]1` is 7.14%; for `CC(C)n1nc(-c2ccc3oc(N)nc3c2)c2c(N)ncnc21` it is 0.531%.
The figure for `O=c1[nH]c(=O)n([C@H]2C[C@H](O)[C@@H](CO)O2)cc1F` [Floxuridine] is 14.1%.
Consider `Oc1nc(-c2ccc(C(F)(F)F)cc2)nc2c1CSCC2`, for which the “percent difference in area” value was -0.882%.
Under `CC1(C)CCC2=C(O1)c1ccccc1C(=O)C2=O` [beta_Lapachone] stands 0.097%; under `CC(C)(C#N)c1cc(Cn2cncn2)cc(C(C)(C)C#N)c1` [Anastrozole], -1.33%; under `CN(C)Cc1ccc(-c2nc3cccc4c3n2CCNC4=O)cc1`, -5.91%.
Consider `Cc1cc(/C=C/c2ccc3cc(N(C)C)ccc3[n+]2C)c(C)n1-c1ccccc1` [Pyrvinium_pamoate], for which the “percent difference in area” value is -34.5%.
Under `COc1ncc(-c2ccc3nccc(-c4ccnnc4)c3c2)cc1NS(=O)(=O)c1ccc(F)cc1F` stands -12.4%; under `CC(C)c1cc(-c2n[nH]c(=O)n2-c2ccc3c(ccn3C)c2)c(O)cc1O` [Ganetespib], -31.8%.
Turning to `Cc1ccc(NC(=O)c2ccc(CN3CCN(C)CC3)cc2)cc1Nc1nc(-c2cccnc2)cs1` [Masitinib], the “percent difference in area” value is -3.29%.
For `CCc1c2c(nc3ccc(OC(=O)N4CCC(N5CCCCC5)CC4)cc13)-c1cc3c(c(=O)n1C2)COC(=O)[C@]3(O)CC` [Irinotecan], the “percent difference in area” value was -12.2%.
Under `CC(C)CC(=O)Nc1n[nH]c2c1CN(C(=O)C1CCN(C)CC1)C2(C)C` stands -18.5%; under `OCCN(CCO)c1nc(N2CCCCC2)c2nc(N(CCO)CCO)nc(N3CCCCC3)c2n1` [Dipyridamole], 2.66%.
The figure for `O=C(CCCCCCC(=O)Nc1ccc([C@H]2O[C@@H](CSc3nc(-c4ccccc4)c(-c4ccccc4)o3)C[C@@H](c3ccc(CO)cc3)O2)cc1)NO` [Tubacin] is -4.43%.
The figure for `Cn1cnc([N+](=O)[O-])c1Sc1ncnc2[nH]cnc12` [Azathioprine] is -50.6%.
For `CC(C)[C@H](C(=O)Nc1ccc(C(=O)NO)cc1)c1ccccc1`, the “percent difference in area” value was -15.2%.
For `CN1CC[C@H](c2c(O)cc(O)c3c(=O)cc(-c4ccccc4Cl)oc23)[C@H](O)C1` [Flavopiridol], the “percent difference in area” value is -2.56%.
Take `COc1cc(OC2CCN(C)CC2)ccc1Nc1ncc2c(n1)n(C1CCCC1)c(=O)n2C`: the “percent difference in area” value was -4.5%.
On to `CC(C)c1cc(C(C)C)c(CC(=O)NS(=O)(=O)Oc2c(C(C)C)cccc2C(C)C)c(C(C)C)c1` [Avasimibe], for which the “percent difference in area” value is -0.523%.
Turning to `COc1cc(OC)c(/C=C/S(=O)(=O)Cc2ccc(OC)c(NCC(=O)O)c2)c(OC)c1` [Rigosertib], the “percent difference in area” value was -46.7%.
Regarding `CCCc1cc(-c2nc(-c3ccc(C)cc3)cs2)ccn1` [Fatostatin_A], the “percent difference in area” value was -2.81%.
